# Shown are actives, neighbours in structure and some others; about 3.5% of the full set was active somewhere.
# GPR151 activ: activators of human GPR151, primary screen, cell-based, PathHunter beta-arrestin, luminescence | 1% of 650,000 active | PathHunter beta-arrestin GPR151 cells | G-protein coupled receptor 151 (Homo sapiens), Q8TDV0 | activation, % at 11.2 µM; in the data active = activation above about 4.9%;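 also: 0% = median of compound wells and 100% = cells with positive control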
# FBW7 activator: FBW7 E3 ligase activators, primary screen, biochemical, AlphaScreen, human; F-box/WD repeat-containing protein 7 (Homo sapiens), Q969H0; AlphaScreen FBW7–phospho-cyclin E peptide binding, activator screen; normalized activity (activation), % at 26.1 µM; 0.13% of 650,000 active; in the data active = normalized activity above about 1.9%;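 also: purified mutant Fbw7 with reduced substrate affinity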
# TEAD-YAP block: TEAD-YAP interaction inhibition, primary screen, TEAD-YAP interaction inhibitor project, luminescence, HEK-TIYL cells | TEAD-Gal4/YAP UAS-luciferase luminescence | inhibition, % at 9.12 µM | 1.4% of 640,000 active; in the data active = inhibition above about 32%;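 also: 0% = median of test compound wells and 100% = reference inhibitor wells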
# MITF primary: MITF inhibitors, primary screen, biochemical, AlphaScreen, human; Microphthalmia-associated transcription factor (Homo sapiens), O75030; AlphaScreen MITF homodimerization, bead proximity signal; inhibition, % at 2.6 µM; 0.91% of 650,000 active; in the data active = inhibition above about 50%;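 also: 0% = vehicle wells with protein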
# Target sequence (O75030 whole entry, looked up): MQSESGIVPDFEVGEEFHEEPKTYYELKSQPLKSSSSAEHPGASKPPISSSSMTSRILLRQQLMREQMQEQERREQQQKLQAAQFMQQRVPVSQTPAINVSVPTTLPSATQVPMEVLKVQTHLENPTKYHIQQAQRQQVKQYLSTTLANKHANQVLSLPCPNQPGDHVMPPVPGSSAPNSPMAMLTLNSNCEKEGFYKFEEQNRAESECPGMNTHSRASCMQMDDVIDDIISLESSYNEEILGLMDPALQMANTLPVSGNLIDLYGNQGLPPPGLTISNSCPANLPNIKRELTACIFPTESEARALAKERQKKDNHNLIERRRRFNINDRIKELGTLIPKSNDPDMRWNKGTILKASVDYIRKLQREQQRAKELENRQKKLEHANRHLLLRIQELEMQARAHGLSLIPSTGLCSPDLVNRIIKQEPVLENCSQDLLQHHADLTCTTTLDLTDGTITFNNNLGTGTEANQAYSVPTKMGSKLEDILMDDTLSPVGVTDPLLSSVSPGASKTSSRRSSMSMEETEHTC
# The depositor's hits bear a star.
SMILES,GPR151 activ,FBW7 activator,TEAD-YAP block,MITF primary
O=C(Nc1ccc(-c2cn[nH]c2)cc1OCCN1CCCC1)OCc1ccccc1,-1,0,-2,3
COc1ccc(CNC(=O)CSc2nc3cc(OC)c(OC)cc3cc2C#N)cc1,1,0,-18,-6
O=C(Cn1c(=O)oc2cc(S(=O)(=O)NCc3ccccc3)ccc21)Nc1ccccn1,0,0,1,-3
COc1cc(S(=O)(=O)N2CCCc3ccccc32)ccc1Cl,0,1,58*,5
O=C(NC1CCCCCC1)c1cccc(N2CCCC2=O)c1,-1,0,61*,-12
COC(=O)c1ccc(OC2=C(Cl)C(=O)N(c3cccc(C)c3C)C2=O)cc1,-2,0,-5,16
Oc1c(C(Nc2ccccn2)c2cccc(F)c2)ccc2cccnc12 (centres undefined),0,0,21,0
COc1ccc(C2(C(=O)NC(C)c3nc(-c4ccncc4)n[nH]3)CC2)cc1 (centres undefined),0,0,64*,-4
COC(=O)Nc1nnc(-c2ccc(F)cc2)s1,-5,0,-35,-1
O=C(CCCCCn1c(=S)[nH]c2cc3c(cc2c1=O)OCO3)NCc1ccccc1,1,0,-1,4
O=C(Nc1ccc(-c2nc3ccccc3o2)c(O)c1)c1ccc([N+](=O)[O-])cc1,-1,0,-7,-10
COc1cccc2c(C)cc(N3CCN(C)CC3)nc12,0,1.9*,-6,16
CCOC(=O)CC(=O)CSc1nc(N)c2c3c(sc2n1)CCCC3,-2,0,-17,10
Cc1nc(NC(C)c2ccccc2)cc(-c2ccccn2)n1 (centres undefined),0,0,36*,26
CCOc1ccc(Nc2ccc(N3C(=O)C4C5C=CC(C5)C4C3=O)cc2[N+](=O)[O-])cc1 (centres undefined),0,-1,3,31
O=C(CSc1ccc(-c2ccc(-n3ccnc3)cc2)nn1)NCc1ccccc1,0,0,-12,-11
O=C(c1cc(-c2cccc(O)c2)on1)N1CCOCC1,-5,0,65*,15
CC(=O)N1CCc2cc(C(=O)CN3CCC4(CC3)OCCO4)ccc21,-1,1,-4,23
Cc1cnc(Nc2cccc(N(C)C)c2)nc1Nc1ccc2c(c1)OCO2,1,0,40*,23
COC(=O)c1ccc(N2CCCCCC2)c(NS(=O)(=O)c2ccc(OC)cc2)c1,1,0,57*,-4
COc1ccc(CCNc2nc(-c3cccs3)nc3c2ncn3-c2ccsc2)cc1,3,0,-1,-4
O=C(Nc1noc2ccccc12)c1cccc(F)c1,-4,0,-17,-4
CN(CC1COCCO1)C(=O)c1cc(COc2ccc3ncccc3c2)on1 (centres undefined),3,0,50*,1
O=C(c1cccc(F)c1)N1CCN(C(=O)c2cccc(Cl)c2)CC1,1,0,8,-13
COC(=O)Nc1nc2ccc(C(=O)c3cccs3)cc2[nH]1,-1,0,56*,7
SMILES,GPR151 activ,FBW7 activator,TEAD-YAP block,MITF primary
COc1ccccc1NC(=O)Cn1c(C)cc(=O)c2ccccc21,-1,0,64*,-2
COc1ccc(/C=C/C(=O)Nc2scc(-c3ccc(Br)cc3)c2C(=O)O)cc1,-1,0,62*,-4
O=c1nc(N/N=C/c2ccc(O)cc2)cn[nH]1,-3,0,-2,28
Cn1cc(-c2ccc3cnc(Nc4ccc(N5CCOCC5)nc4)nc3c2Cl)cn1,0,0,51*,-7
Cc1ccc2sc(-c3ccc(NC4=CC(=O)CC(C)(C)C4)cc3)nc2c1,0,0,53*,-9
CCC(=O)NC(c1ccccc1Cl)c1cc(Cl)c2cccnc2c1O (centres undefined),0,0,50*,1
